Screens deposited in PubChem by National Center for Advancing Translational Sciences (NCATS).
HPGD inh – qHTS Assay for Inhibitors of HPGD (15-Hydroxyprostaglandin Dehydrogenase); 15-hydroxyprostaglandin dehydrogenase [NAD(+)] (Homo sapiens), P15428; purified HPGD, NADH fluorescence kinetic, PGE2 substrate; Potency, µM, for the others: at the highest dose activity change, negative = inhibition, most hits filed as inhibitors; 4.3% of 150,000 active; AID 894, 2007; also: potency is read from the fitted curve at half-maximal effect
Target sequence (P15428 whole entry, looked up): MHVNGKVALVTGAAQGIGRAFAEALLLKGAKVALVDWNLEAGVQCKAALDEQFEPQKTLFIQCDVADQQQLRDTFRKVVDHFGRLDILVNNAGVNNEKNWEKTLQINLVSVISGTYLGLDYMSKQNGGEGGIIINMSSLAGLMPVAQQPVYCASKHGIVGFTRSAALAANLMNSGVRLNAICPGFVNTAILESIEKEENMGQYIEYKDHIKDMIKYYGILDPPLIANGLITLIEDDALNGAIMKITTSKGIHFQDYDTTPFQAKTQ
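20 nM HPGD preincubated 15 min at room temperature with compound in 50 mM Tris-HCl pH 8, 0.01% Tween 20. Started with 1 mM NAD+ and 30 uM prostaglandin E2; NADH fluorescence (360/450 nm) read 5 times over 30-s intervals, last minus first.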
12-hLO inh – qHTS Assay for Inhibitors of 12-hLO (12-human lipoxygenase). purified 12-hLO, xylenol orange hydroperoxide absorbance. Potency, µM (top dose mostly 57.1 µM), for inactives: top-dose activity change, negative = inhibition, actives largely listed as inhibitors. 0.12% of 150,000 active. AID 1452, 2008; active = well fitted inhibition curve with a large enough effect; inconclusive = small, poorly fitted or top-dose-only effect; also: potency is read from the fitted curve at half-maximal effect; nearly all actives have a fitted effect of over 55% in size
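Hydroperoxide output read as Fe(III)-xylenol orange absorbance, 573-to-405 nm ratio, after 30 min reaction with 40 uM arachidonic acid. Enzyme: 150 nM purified human 12hLO, 15 min compound preincubation; 25 mM Hepes pH 7.0, room temperature.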
PNC assembly inh – High Content Assay for Compounds that inhibit the Assembly of the Perinucleolar Compartment. activity change (PNC), negative = inhibition, % at 10 µM. PC3M PTB-GFP, PNC prevalence imaging, 16 h; active compounds read low. 3.1% of 140,000 active. AID 2417, 2010;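 active = readout at or below -70, meaning at least 70% loss of cells showing the perinucleolar compartment, a nuclear body marking cancer cells; inconclusive = readout between -30 and a set limit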;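 also: plate controls were DMSO wells for no effect and camptothecin positive control wells for full effect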
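Compounds are pinned in duplicate onto adhered PC3M cells stably expressing GFP-tagged PTB and incubated 16 h at 37 C. Cells are then fixed, nuclei stained with Hoechst, and PNC-positive cells counted.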
ALDH1A1 inh – qHTS Assay for Inhibitors of Aldehyde Dehydrogenase 1 (ALDH1A1); 7.3% of 220,000 active; Purified ALDH1A1, NADH fluorescence, propionaldehyde substrate; Aldehyde dehydrogenase 1A1 (Homo sapiens), P00352; AID 1030, 2008; Potency, µM (titrated, usually from 75.3 µM), inactives show at the highest dose activity, negative = inhibition, hits mostly inhibitors;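 also: potency is read from the fitted curve at half-maximal effect; plate controls were no enzyme wells and a reference inhibitor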
Target sequence (P00352 whole entry, looked up): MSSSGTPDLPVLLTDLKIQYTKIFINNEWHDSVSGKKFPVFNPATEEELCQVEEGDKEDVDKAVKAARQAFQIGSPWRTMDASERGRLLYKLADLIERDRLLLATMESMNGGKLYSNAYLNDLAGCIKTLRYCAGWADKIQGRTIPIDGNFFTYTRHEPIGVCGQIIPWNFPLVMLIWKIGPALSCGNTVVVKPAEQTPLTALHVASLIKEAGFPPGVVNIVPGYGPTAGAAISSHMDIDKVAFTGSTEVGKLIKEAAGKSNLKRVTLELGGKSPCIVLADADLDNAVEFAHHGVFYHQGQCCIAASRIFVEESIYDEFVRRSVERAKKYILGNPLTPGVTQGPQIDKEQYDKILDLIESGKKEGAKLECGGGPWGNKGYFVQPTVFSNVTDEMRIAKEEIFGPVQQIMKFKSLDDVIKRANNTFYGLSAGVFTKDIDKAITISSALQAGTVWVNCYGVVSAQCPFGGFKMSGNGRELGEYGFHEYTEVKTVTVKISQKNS
Lamin A splicing – qHTS Assay for Modulators of Lamin A Splicing | HeLa LMNA splicing GFP/RFP minigene ratio, 48 h | Potency, µM (highest dose often 46.1 µM), for inactives: top-dose ratio change, negative = inhibition, usual class: inhibitors | 0.01% of 200,000 active; active = well fitted inhibition curve with a large enough effect in the signal ratio, with a control signal flat, not every such curve was filed as active; inconclusive = small, poorly fitted or top-dose-only effect, or effect the other way, or a change in a side signal; the % refers to the signal ratio; also: potency is read from the fitted curve at half-maximal effect
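S3 HeLa stable clones carrying a lamin A-EGFP splicing minigene plus DsRed2 were seeded at 600 cells/well in Opti-MEM with 2% FBS, pin-dosed and incubated 48 h at 37°C. Acumen cytometry (488 nm) gave the GFP/RFP total-intensity ratio.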
* marks the source's active call; other numbers are inactive results; ? = inconclusive; · = not tested or not shown; [ ] = dose if it differs, or a comment. Hits are enriched below; roughly 10% of the tested compounds scored in any of these assays. Unless noted, calls follow the shape of the dose curve; as a rule, active = well fitted inhibition curve with a large enough effect (not every such curve was filed as active); inconclusive = small, poorly fitted or top-dose-only effect, or another doubt; inactive = no such curve, though single readings can be large or run the other way. Unless noted, % is scaled to controls: 0 for no effect and ±100 for the full control effect.

SMILES | HPGD inh | 12-hLO inh | PNC assembly inh | ALDH1A1 inh | Lamin A splicing
Cc1cc(=O)n2ccsc2n1 | -13% | -2% | 7 | -6% | -4%
C/C=C\C1=C(CO)[C@H](O)[C@H]2O[C@H]2[C@H]1O | · | · | · | -12%[13.5 µM] | ·
CC(=O)c1ccc(NC(=O)CSc2nnc(-c3ccco3)c(-c3ccco3)n2)cc1 | · | · | · | 1.4µM* | ·
CC(C)(C)c1ccc(OCC(=O)N/N=C/C2CC=CCC2)cc1 (stereo not drawn) | · | · | · | 32µM* | ·
O=C(c1ccco1)N(Cc1ccccc1)c1cccc([N+](=O)[O-])c1 | · | · | · | 20µM* | ·
O=C(Oc1cncc(Cl)c1)c1ccco1 | -2% | -7% | -81* | 5% | -3%
CCOc1ccc(NC(=O)/C(=C\c2ccc(OC(C)=O)c(OC)c2)NC(C)=O)cc1 | -14% | 1% | -13 | 10µM* | -6%
COc1ccc(NC(=O)CSc2nc(-c3cccs3)cc(C(F)(F)F)n2)cc1OC | · | · | · | · | 8%[46 µM]
CC(=O)NCCNc1cc(-c2ccccc2CN(C)C)ncn1 | · | · | · | ? | -8%
O=C(NCc1ccccc1)C1=C[C@@H](c2ccccc2)C[C@@H](OCc2ccc(CO)cc2)O1 | · | · | · | 32µM* | ·
CC(C)CC(=O)NC(NC(=S)Nc1sc2c(c1C#N)CCCC2)C(Cl)(Cl)Cl (stereo not drawn) | 14µM* | ? | 75 | 3.5µM* | ?
O=C(N[C@@]1(C(=O)O)C[C@@H]1c1ccccc1)c1ccccc1 | -2% | 3%[11.4 µM] | · | 6%[13.5 µM] | ·
O=[N+]([O-])c1ccc(-c2cn(-c3ccccc3F)c(=S)[nH]2)cc1 | · | · | · | 11% | ·
CCCCCCN1C=CC(=C2C(=O)c3ccccc3C2=O)C=C1 | · | · | · | 3% | ·
Cc1nc2ncnn2c(C)c1CCC(=O)N1CCN(c2ccccn2)CC1 | -30% | -3% | ? | -5% | 10%
CCCCOc1ccc(C(=O)NCCc2sc(-c3cccc(F)c3)nc2C)cc1 | · | · | · | · | -14%[46 µM]
O=C(CN1CCCN(S(=O)(=O)c2ccc(F)cc2)CC1)Nc1ccccc1Br | -14% | -6% | -2 | 28µM* | ?
CCCn1c(SCC(=O)N2c3ccc(F)cc3CCC2C)nnc1-c1ccccn1 (stereo not drawn) | -10% | -3% | -119* | ? | -7%
COc1cc(NC(=S)N2CCN(c3ccccn3)CC2)c(OC)cc1Cl | 28µM* | -1% | 5 | ? | -14%
CC(C)=CCC/C(C)=C/CO/N=C1/C[C@@H](O)[C@@H](O)[C@@H]2[C@@H]3C(=O)N(C4CCCCC4)C(=O)[C@H]3CC[C@@H]12 | · | · | · | 1%[13.5 µM] | ·
O=C(c1ccco1)N1CCC2(CC1)CCN(c1ccncc1)CC2 | -8% | 0% | · | 7.1µM* | ·
CC(=O)CSc1nc2ccccc2s1 | -11% | 0% | 32 | -15% | 4%
Cn1cnc2nc(NCCO)nc(NCc3ccccc3)c21 | · | · | · | -8% | ·
Fc1ccc(N/N=C2/CCSc3sccc32)c(F)c1 | · | · | · | 19µM* | ·
CC(C)NC(=O)CSc1nc2ccccc2n1-c1ccccc1 | -9% | -5% | 9 | ? | 1%
SMILES | HPGD inh | 12-hLO inh | PNC assembly inh | ALDH1A1 inh | Lamin A splicing
COC(=O)[C@@]1(Cc2ccc(OC)cc2)[C@H]2c3cc(C(=O)N(C)C)n(CCc4ccccn4)c3C[C@H]2CN1C(=O)c1ccccc1 | -7% | -26% | · | -2% | ·
O=C(Nc1nccs1)c1sc2cc(Cl)ccc2c1Cl | ? | -6% | 57 | ? | ?
Cc1cccc(C)c1NC(=O)c1sc(-n2nc(C)c(Cc3ccccc3)c2C)nc1C | · | · | · | · | 40%[46 µM]
COc1ccc2c(c1)CC/C(=C\Nc1ccc3c(c1)OCO3)C2=O | -30% | ? | 5 | 2µM* | -22%
O=C(O)c1cc(-c2ccc(-c3ccc(-c4cc(C(=O)O)c5cc(Cl)ccc5n4)cc3)cc2)nc2ccc(Cl)cc12 | ? | -2%[11.4 µM] | · | ? | ·
O=C(Cn1c2c(sc1=O)C1c3ccccc3OCC1CS2)Nc1ccc(Cl)c(Cl)c1 (stereo not drawn) | -15% | -4% | 56 | 25µM* | ?
COC(=O)[C@@]1(Cc2ccc(OC)cc2)[C@H]2c3cc(C(=O)N(C)C)n(Cc4ccc(O)c(OC)c4)c3C[C@H]2CN1C(=O)c1ccccc1 | -9% | -24% | · | -8% | ·
NC(=S)N/N=C/c1coc2c(ccc3ccccc32)c1=O | -12% | -2% | -28 | 2.2µM* | ?
COc1ccc(NC(=O)c2ccco2)cc1S(=O)(=O)N1CCOCC1 | · | · | · | 2% | -21%[9.22 µM]
CN(C)c1ccc(NC(=O)CSCc2nc3c(nnn3Cc3ccc(F)cc3)c(=O)[nH]2)cc1 | 22µM* | -16% | -15 | 10µM* | 2%
COc1cc(OC)c(C(=O)COc2ncnc3ccccc23)c(OC)c1 | -2% | 0% | ? | 16µM* | -5%
Oc1c(C(c2ccccc2F)N2CCN(c3ccccc3F)CC2)sc2nc(-c3ccco3)nn12 (stereo not drawn) | · | · | · | · | 12%[46 µM]
COc1ccc(NC(=O)N2CCc3nc(COc4ccccc4)c4c(c3C2)CO[C@@H](C)C4)cc1 | -5% | 0%[11.4 µM] | · | 22%[13.5 µM] | 14%[9.22 µM]
Nc1ncnc2c([C@@H]3O[C@@H](CO)[C@H](O)[C@@H]3O)nsc12 | -5% | 3%[11.4 µM] | · | -12%[13.5 µM] | ·
O=C(O)CCC(=O)c1ccc2c(c1)OCCO2 | -15% | 4% | 36 | 12% | 6%
CCC(C)(C)n1nnnc1CN1CCC(NC(=O)c2ccc(Br)cc2)CC1 | -13% | 0% | ? | 5µM* | ?
CCN(CC)CC(=O)Nc1c(C)cc(C(C)(C)C)cc1C | 25µM* | 4% | ? | 0% | 9%
CC1=NNC(=O)C1CCC(=O)N/N=C/C(Br)=C/c1ccccc1 (stereo not drawn) | · | 1% | -115* | ? | ?
COc1cccc(-c2nn3c(-c4ccccn4)nnc3s2)c1 | 32µM* | 0% | 26 | 0% | ?
COc1cccc(CSc2nc3n(n2)C(CC(C)C)C(C(=O)Nc2ccccc2C)=C(C)N3)c1 (stereo not drawn) | · | · | · | · | 7%[46 µM]
Cc1ccc(Cl)cc1NC(=O)Cn1c(=O)cc(C)c2c(C)nn(C)c21 | · | · | · | · | -16%[46 µM]
CSc1nc(N2CCOCC2)c2c(c1C#N)CCCCC2 | -14% | -2% | ? | 22µM* | -6%
Cc1nc(NCCNC(=O)c2ccco2)c2c(C)c(C)sc2n1 | -17% | -2% | 14 | 14µM* | -19%
COc1ccc(CCCC(=O)NCc2ccccc2)cc1C | 16µM* | -4% | -22 | -12% | ?
COc1ccc(NC(=O)CC(C)S(=O)(=O)c2cc3c(cc2C)NC(=O)CO3)cc1OC (stereo not drawn) | · | · | · | · | -3%[46 µM]
CCC(=O)NNC(=S)NC(=O)c1ccc(C)cc1 | · | · | · | 20µM* | ·
